Compound activity as filed in PubChem BioAssay.
A selection: hits, their analogues and other compounds. The true share with any hit is near 13%.
CHOP inhibitor: inhibitors of CHOP promoter induction, primary screen, cell-based, unfolded protein response, luciferase reporter; actives 3.8% (n = 220,000); CHO-K1 CHOP-promoter luciferase, tunicamycin-induced, 15-18 h; inhibition, % at 10 µM;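 active = compounds that reduced the stress-induced luciferase reporter signal by more than about 70% of percent inhibition, limit read from the data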;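 also: 0% = tunicamycin plus vehicle and 100% = wells without tunicamycin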
RAM inhibit: inhibitors of the yeast RAM network, primary screen, dse1pr::URA3 reporter, 5-FOA selection; AID 868, 2007; actives 1.8% (n = 190,000); S. cerevisiae dse1pr::URA3 reporter, 5-FOA growth OD615, 2 d; analog-sensitive cbk1-as2 kinase mutant strain; inhibition, % at 50 µM;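 active = inhibition above a set limit, 3 SD over mean compound inhibition, cut at about 8.4% in these data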;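 also: 0% = DMSO-only wells with no growth and 100% = 10 µM 1-NA-PP1 full growth; inhibition rescues growth on 5-FOA so higher OD means more RAM inhibition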
Lmaj promast: Leishmania major promastigote growth inhibition, primary screen | Leishmania major promastigotes, resazurin fluorescence viability | inhibition, % at 10 µM | actives 9% (n = 200,000) | AID 1063, 2008; in the data active = inhibition above about 50%;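 also: promastigotes grown with compound for 44 hours at 28 °C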
WT yeast gro inh: growth inhibition of WT strain, primary screen, mitochondrial fusion inhibitor project, WT and mutant strains, chemical genetic | AID 1362, 2008 | mitochondrial fusion phenotypic screen | inhibition, % at 10 µM | actives 2.1% (n = 190,000); in the data active = inhibition above about 58%; tested in S. cerevisiae
Starred values were filed as active, the others as inactive; x = no result shown.

SMILES | CHOP inhibitor | RAM inhibit | Lmaj promast | WT yeast gro inh
O=S(=O)(c1ccc(OCC2CO2)cc1)c1ccc(OCC2CO2)cc1 (stereo not given) | 17 | 0 | 3 | 1
Fc1ccc(-c2nc3c(-c4ccc(Cl)cc4)cnn3cc2CCN2CCOCC2)cc1 | 19 | 2 | 13 | 13
Cc1ccc(NC(=O)CNc2ccccc2CN(C)C2CCCCC2)cc1 | 38 | 1 | 60* | 7
N/C(=N\NC(=O)c1cccs1)c1cc2ccccc2oc1=O | -1 | 0 | 34 | 12
CN(Cc1ccccc1)C(=O)C1CCCN(Cc2ccc(Cl)cc2)C1 (stereo not given) | -21 | 1 | 89* | 9
N#Cc1ccccc1Cn1cc(/C=C/[N+](=O)[O-])c2ccccc21 | -20 | 6 | 87* | 75
CCCc1nnc(NC(=O)OCC)s1 | 0 | 2 | -1 | 5
COC(=O)C1=C(C)N(Cc2ccc3c(c2)OCO3)C(=O)C1 | 13 | 2 | -2 | -16
Cc1c(Cl)cccc1Nc1nc(N)nc(CN2CCCCCC2)n1 | -12 | 0 | 81* | -4
Cc1nn(Cc2ccccc2Cl)c(C)c1NC(=O)NC12CC3CC(CC(C3)C1)C2 | 47 | 3 | 17 | 73*
O=C(Nc1ccc(N2CCN(C(=O)c3ccc(Cl)cc3)CC2)cc1)c1ccc(Br)o1 | 77* | 4 | 18 | x
NNC(=O)CSc1cccc2cccnc12 | 23 | 1 | -7 | -7
CCCCOc1ccc(C(=O)OCC(=O)Nc2cc(C)c(C)cc2[N+](=O)[O-])cc1 | -5 | 11* | 45 | -24
CCOC(=O)C1=C(CNCc2ccc(C)cc2)NC(=O)NC1c1cc(C)ccc1C (stereo not given) | 67 | -1 | 100* | 25
CN1CCN(c2oc(Cc3cccc4ccccc34)nc2C#N)CC1 | 3 | x | x | x
FC(F)(F)c1cc(-c2ccccc2)nc(-n2cc(Cl)cn2)n1 | 68 | 3 | 19 | -1
CCc1cc(CC)c(/C=N/NC(N)=O)c(CC)c1 | 21 | 0 | 3 | -22
COc1ccc(N(C(=O)C2COc3ccccc3O2)C(C(=O)NC2CCCCC2)c2ccccc2)cc1OC (stereo not given) | 6 | 4 | 99* | -2
Nc1nonc1C(=O)N/N=C/c1cc(Br)ccc1O | 70 | 1 | 99* | 28
O=[N+]([O-])c1ccc(Sc2cccc[n+]2[O-])c2nonc12 | 108* | x | x | x
COc1cc(C(=O)O)nc(OC)n1 | 8 | 0 | -6 | 0
CCOc1ccc(C2c3c(oc4ccccc4c3=O)C(=O)N2CCCN2CCOCC2)cc1 (stereo not given) | 22 | -1 | -2 | 10
Cc1cccc(OCC(=O)N/N=C/c2cn[nH]c2-c2ccc(Cl)c(Cl)c2)c1 | 80* | 2 | 8 | -2
O=c1[nH]ccc2c(O)cccc12 | -31 | x | x | x
CNC(=O)C(=O)NCCCN1CCOCC1 | -17 | 1 | -4 | -6
SMILES | CHOP inhibitor | RAM inhibit | Lmaj promast | WT yeast gro inh
O=C1CCCC/C1=N\Nc1ccc(OCc2ccccc2)cc1 | 36 | 1 | 4 | 54
COc1ccccc1C(=O)N1CCN(Cc2nc3cc([N+](=O)[O-])ccc3n2C)CC1 | 8 | 0 | 4 | 3
Cc1cc2n(n1)C(c1ccccc1)CC(c1ccc(Br)cc1)=N2 (stereo not given) | 21 | 3 | -2 | 55
Cc1cccc(OCCNc2cc(N3CCN(CCO)CC3)ccc2[N+](=O)[O-])c1 | -4 | 0 | 44 | 31
O=S(=O)(c1ccccc1)c1cnc(-c2ccccc2)nc1N1CCCCC1 | 21 | 3 | 24 | 58*
COc1ccc(N(CC(=O)Nc2ccc3c(c2)OCO3)S(=O)(=O)c2ccccc2)c(OC)c1 | -1 | 5 | 71* | 9
Cc1nc([N+](=O)[O-])c(Sc2nc3ccccc3[nH]2)n1Cc1ccccc1 | -7 | 1 | 99* | 5
COC(=O)c1cc(=O)n(Cc2ccco2)c(=Nc2ccc(F)c(Cl)c2)s1 | 29 | 1 | 100* | 26
CCSc1nnc(NC(=O)NC(CC)(C(F)(F)F)C(F)(F)F)s1 | 90* | 3 | 31 | 40
CCCC1(C)Nc2ccccc2-c2nc3ccccc3n21 (stereo not given) | -24 | 0 | 85* | 8
